# Eya2 phos inh: Eya2 (human) phosphatase inhibition; O00167; recombinant Eya2, OMFP fluorescence dephosphorylation (OMFP is methylfluorescein phosphate); Potency, µM (titrated, usually from 76.9 µM), inactives show top-dose activity, negative = inhibition, usual class: inhibitors; actives 0.006% (n = 330,000)
#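 Eya2 protein (added as 0.2 uM solution) was preincubated with compound for 10 min at ambient temperature in 50 mM HEPES pH 7.5, 50 mM NaCl, 5 uM MgCl2, 0.05% BSA, 1 mM DTT. OMFP (added at 50 uM) then reacted 10 min; fluorescence read at 485/525 nm.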
# RGS4 inh: inhibitors of human regulator of G protein signaling 4 | P49798 | Potency, µM (top dose mostly 114 µM), inactives show at the highest dose activity change, negative = inhibition, hits mostly inhibitors | actives 0.039% (n = 390,000) | Transcreener GDP fluorescence polarization, RGS4-accelerated GTP hydrolysis; note: nearly all actives have a fitted effect of over 75% in size
# Target sequence (P49798 whole entry, looked up): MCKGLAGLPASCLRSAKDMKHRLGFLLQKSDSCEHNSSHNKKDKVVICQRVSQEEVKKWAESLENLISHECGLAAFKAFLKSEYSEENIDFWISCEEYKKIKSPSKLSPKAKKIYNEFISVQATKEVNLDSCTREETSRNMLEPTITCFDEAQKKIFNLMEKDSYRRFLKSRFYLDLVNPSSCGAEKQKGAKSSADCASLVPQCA
#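 MLSMR compounds (23 nl, pin-transferred) preincubated 10 min at room temperature with a 500nM (2x) first reagent, then RGS4 at 900nM (2x) plus Transcreener GDP mix added; fluorescence polarization (620/688 nm) read before and after 90 min at 30 °C.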
# TrxR1 substrate: substrates of rat thioredoxin reductase 1; purified TrxR1 substrate turnover, NADPH consumption readout; Potency, µM (series often up to 114 µM), for inactives: at the highest dose activity change, negative = substrate turnover; AID 588456; actives 0.01% (n = 390,000); note: nearly all actives have a fitted effect of over 50% in size
# Target sequence (O89049 whole entry, looked up): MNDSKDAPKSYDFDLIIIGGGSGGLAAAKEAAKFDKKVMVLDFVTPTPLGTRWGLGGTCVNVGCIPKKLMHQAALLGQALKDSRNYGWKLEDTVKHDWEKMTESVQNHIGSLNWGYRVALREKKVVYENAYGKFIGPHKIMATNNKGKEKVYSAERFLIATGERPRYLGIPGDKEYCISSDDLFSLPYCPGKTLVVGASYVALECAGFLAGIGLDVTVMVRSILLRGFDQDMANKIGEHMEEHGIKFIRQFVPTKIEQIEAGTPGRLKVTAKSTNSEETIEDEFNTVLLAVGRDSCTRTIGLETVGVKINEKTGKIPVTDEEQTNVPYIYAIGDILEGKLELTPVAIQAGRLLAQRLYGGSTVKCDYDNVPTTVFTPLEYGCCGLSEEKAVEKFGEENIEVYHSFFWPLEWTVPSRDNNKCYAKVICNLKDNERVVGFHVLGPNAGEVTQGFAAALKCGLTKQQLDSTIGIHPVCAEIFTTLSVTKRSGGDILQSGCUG
#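 Rat TrxR1, dispensed at 90 nM, was prereduced with 400 uM NADPH (final) for 5 min at ~22 deg C, then incubated with compound 15 min before 400 uM selenite. A first-read NADPH fluorescence drop versus no-compound background flagged substrates.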
# IDH1 R132H inh: inhibitors of human mutant IDH1 R132H | O75874 | IDH1-R132H enzyme, NADPH consumption, diaphorase/resazurin fluorescence | Potency, µM (top dose mostly 76.6 µM), without a hit: at the highest dose activity change, negative = inhibition, hits mostly inhibitors | actives 0.093% (n = 390,000) | AID 602179; note: nearly all actives have a fitted effect of over 65% in size
#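 IDH1-R132H (0.5 ug/mL) preincubated 30 min with compound, then NADPH (0.016 mM) and alpha-KG (2 mM) added; 80 min at RT, pH 7.5. Remaining NADPH coupled via diaphorase/resazurin to fluorescence (540/590 nm); concentration-response curves normalized to no-enzyme control.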
# TrxR1 inh: rat TrxR1 inhibition; AID 588453; recombinant rTrxR1, NADPH fluorescence consumption, selenite substrate; Potency, µM (series often up to 114 µM), inactives show at the highest dose activity change, negative = inhibition, actives largely listed as inhibitors; actives 1% (n = 390,000); O89049; note: nearly all actives have a fitted effect of over 65% in size
#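 Rat TrxR1 (90 nM in the dispensed reagent) was pre-reduced with 400 uM NADPH for 5 min at room temperature, then incubated with compound for 15 min. After 400 uM selenite was added, NADPH fluorescence (Ex 340/Em 450 nm) was followed for 8 min.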
# Active calls of the source: *; ? = inconclusive; . = no result given; ! = repeats disagree; [ ] = dose if it differs, or a comment. Compounds with a hit are over-represented: about 1.1% of the library has one in this group of screens. Calls come from the whole dose curve; as a rule, active = well fitted curve in the direction sought with a large enough effect; inconclusive = small, poorly fitted or top-dose-only effect, or another doubt; inactive = no such curve, though single readings can be large; an effect the other way counts as inactive or inconclusive. % is set by controls: 0 for no effect and ±100 for the full control effect; potency is the fitted concentration of half-maximal effect.
SMILES,Eya2 phos inh,RGS4 inh,TrxR1 substrate,IDH1 R132H inh,TrxR1 inh
CCOc1ccc(-c2nnc(SCC(=O)NC3CCCCC3)nc2-c2ccc(OCC)cc2)cc1,.,-16.9%,-1.6%[57.1 µM],-10.3%,17.8%[57.1 µM]
OC[C@H]1OC(O)[C@H](O)[C@@H](O)[C@H]1O (stereo partly specified),19.1%,-10.6%,6.8%,-6.9%,18.4%
N#Cc1ccccc1NC(=S)NC(=O)c1cccs1,1.1%,-49.4%,-6.7%,3.0%,2.24µM*
COc1ccc(S(=O)(=O)NCCC(C)C)cc1C,-16.9%,6.1%,2.1%[57.1 µM],2.7%,6.8%[57.1 µM]
CCCC(=O)Nc1nc2ccc(S(N)(=O)=O)cc2s1,7.2%,-18.8%,7.9%,16.3%,35.8%
COc1ccc(C(=O)CN2CCN(c3ccc(Cl)cc3)CC2)cc1OC,-2.0%,2.9%,7.4%,-1.2%,-16.9%
Oc1c(C(Nc2cccnc2)c2ccc(C(F)(F)F)cc2)ccc2cccnc12 (stereo unspecified),.,.,-6.3%,.,?
O=C(NCCc1ccccc1)C1CCN(C(=O)c2ccc(F)cc2)CC1,-29.4%,14.6%,-7.4%,-5.0%,-6.5%
COc1cccc(CN(C(=O)/C=C/c2ccco2)C2CCS(=O)(=O)C2)c1 (stereo unspecified),1.8%,?,1.6%,-6.6%,12.6µM*
N#CC1=C(S)N(c2ccccc2)C(c2ccc(-c3cccc(Cl)c3)o2)NC1=O (stereo unspecified),-3.3%,?,-4.2%,41.4µM*,39.8µM*
Nc1cc(N)c2c(c1)C(=O)c1ccccc1-2,.,-7.5%,9.1%[57.1 µM],-9.5%,21.1%[2.29 µM]
Cc1ccc(C2Nc3cccc4cccc(c34)N2)s1,-13.2%,-15.1%,-7.7%,14.0%,22.4µM*
CCc1nnc(NC(=O)c2nc(S(=O)(=O)Cc3ccccc3)ncc2Cl)s1,-3.4%,-16.7%,1.5%,2.6%,44.7µM*
COc1ccc(-n2nc3c(c2NC(=O)c2ccccc2S(=O)(=O)C(F)F)CS(=O)(=O)C3)cc1,7.4%,5.9%,2.9%,-3.4%,-8.1%
O=C1OC(Nc2nc(-c3ccc(F)cc3)cs2)c2ccccc21 (stereo unspecified),13.2%,-11.7%[56.9 µM],-3.7%,7.6%,56.2µM*
CC1(C)c2ccccc2N2CCC(=O)NC21/C=C/c1ccco1 (stereo unspecified),22.1%,-53.2%,-3.4%,10.9%,39.8µM*
O=S(=O)(c1ccc(NC(=S)N/N=C/c2ccc(N3CCOCC3)cc2)cc1)N1CCOCC1,7.0%,-20.9%,12.4%,0.1%,5.2%
COc1ccc(-n2nc(C#N)c(Cl)cc2=O)cc1,-12.1%,-11.6%,-0.3%,2.7%,6.31µM*
Cc1ccc2c(c1)Oc1ccc([N+](=O)[O-])cc1C(=O)N2,14.5%,1.7%,-0.3%,9.6%,18.0%
Cc1csc(Sc2ccc(C(=O)OCC(=O)Nc3ccc(OC(F)(F)F)cc3)cc2[N+](=O)[O-])n1,2.5%,-19.9%,1.9%,1.2%,-2.8%
Cc1c(S(=O)(=O)c2ccccn2)c(N)n(Cc2ccccc2Cl)c1C,12.7%,-52.0%,7.9%[57.1 µM],-0.9%,?
CCc1ccccc1NC(=O)CNC(=O)c1ccc(S(=O)(=O)NCc2ccco2)cc1,.,.,.,-2.1%,.
CCCCCOc1ccc(C(=O)CCN2CCOCC2)cc1,-9.2%,?,5.1%[57.1 µM],-6.7%,10µM*
CCCCCC(=O)N(O)C1CC(=O)N(c2ccccc2)C1=O (stereo unspecified),-9.2%,?,-21.2%[57.1 µM],4.7%,3.55µM*
Nc1cccc2c1C(=O)N(C(=O)/C=C/c1cccc(F)c1)C2=O,-2.9%,?,2.2%,-2.3%,28.2µM*
SMILES,Eya2 phos inh,RGS4 inh,TrxR1 substrate,IDH1 R132H inh,TrxR1 inh
CCOC(=O)c1cnc(SCC#N)nc1N,4.3%,-26.4%,10.3%,1.1%,8.0%
CCOc1c(Cl)cc(C2NC(=O)NC(C)=C2C(=O)NCc2ccccc2)cc1OC (stereo unspecified),6.5%,11.8%,2.5%,-10.0%,5.0%
CC(C)(C)c1ccc(S(=O)(=O)/C=C/C#N)cc1,0.1%,2.12µM*,5.4%[57.1 µM],.,2.12µM*!
CCOC(=O)C1=C(O)c2ccccc2C(=O)/C1=C\c1ccc(C)cc1,3.0%,?,-18.2%,17.7%,11.2µM*
Nc1nc(SCC(=O)Nc2ccc(Br)cc2F)n[nH]1,13.2%,8.3%[11.4 µM],-12.5%,-0.8%,1.8%[57.1 µM]
COc1ccc(CN(C(=O)/C=C/c2ccco2)C2CCS(=O)(=O)C2)cc1 (stereo unspecified),17.3%,?,12.7%[11.4 µM],-1.0%,-86.9%
CCn1nc(C)cc1C(=O)Sc1cccc(Br)c1,11.0%,-33.9%,6.9%,5.5%,7.94µM*
CCOC(=O)CSC1=NC(=O)CS1,11.3%,-1.1%,0.5%,-2.2%,14.1µM*
CC(OC(=O)c1ccncc1)C(=O)Nc1cccc([N+](=O)[O-])c1 (stereo unspecified),6.6%,17.0%,-12.2%,-2.4%,5.8%[57.1 µM]
O=C(CCNS(=O)(=O)c1cccs1)NCc1cccs1,30.7%,-36.2%,13.4%[57.1 µM],2.0%,8.7%[57.1 µM]
COc1ccc(C(C)=O)cc1COC(=O)c1cc(=O)c2ccccc2o1,4.9%,-52.9%,13.2%[0.0914 µM],5.2%,12.6µM*
Clc1cccc[n+]1CCc1ccccc1,.,.,8.0%,.,44.7µM*
CCCCOc1ccc(C(O)(CCN2CCOCC2)c2ccccc2)cc1 (stereo unspecified),4.3%,8.9%,-5.1%,-0.6%,39.8µM*
O=C1C=CC(=O)N1c1cccc2cccnc12,.,-47.8%,12.6%,2.2%,56.2µM*
O=C1c2cccc3c(N4CCCCC4)ccc(c23)C(=O)N1c1ccccn1,-9.1%,2.8%,-1.7%,0.0%,4.6%
CCn1c(=S)[nH]c2ccccc21,1.3%,4.1%,529.3%,5.5%,89.1µM*
Cc1cc2cc(CNC(=O)c3ccc(Br)o3)ccc2n1C,1.0%,?,10.0%[57.1 µM],0.0%,8.91µM*
Cc1ccc(NC(=O)NCc2c(C)nn(C)c2C)cc1Cl,6.6%,11.8%,8.2%[57.1 µM],0.1%,11.6%
COc1cc(/C=C2\SC(c3ccc(C)cc3)=NC2=O)cc(OC)c1OC,-10.2%,-51.8%,7.3%,-0.5%,-19.3%
O=c1[nH]c(CSc2nnnn2-c2ccccc2)nc2ccccc12,-7.4%,0.2%,3.1%[57.1 µM],2.6%,18.1%[57.1 µM]

# Screening results deposited in PubChem BioAssay by National Center for Advancing Translational Sciences (NCATS).
